Compound activity as filed in PubChem.
Most compounds without a hit are left out; they make up all but 3.4% or so of the library.
TEAD-YAP inh: TEAD-YAP interaction inhibition; inhibition, % at 9.12 µM; 640,000 tested, 1.4% active; AID 1259422; HEK-TIYL cells, TEAD-Gal4/YAP UAS-luciferase luminescence; in the data active means inhibition above about 32%
MITF primary: human MITF inhibition, primary screen | AlphaScreen MITF homodimerization, bead proximity signal | AID 1259374 | O75030 | inhibition, % at 2.6 µM | 650,000 tested, 0.91% active; in the data active means inhibition above about 50%
Target sequence (O75030 whole entry, looked up): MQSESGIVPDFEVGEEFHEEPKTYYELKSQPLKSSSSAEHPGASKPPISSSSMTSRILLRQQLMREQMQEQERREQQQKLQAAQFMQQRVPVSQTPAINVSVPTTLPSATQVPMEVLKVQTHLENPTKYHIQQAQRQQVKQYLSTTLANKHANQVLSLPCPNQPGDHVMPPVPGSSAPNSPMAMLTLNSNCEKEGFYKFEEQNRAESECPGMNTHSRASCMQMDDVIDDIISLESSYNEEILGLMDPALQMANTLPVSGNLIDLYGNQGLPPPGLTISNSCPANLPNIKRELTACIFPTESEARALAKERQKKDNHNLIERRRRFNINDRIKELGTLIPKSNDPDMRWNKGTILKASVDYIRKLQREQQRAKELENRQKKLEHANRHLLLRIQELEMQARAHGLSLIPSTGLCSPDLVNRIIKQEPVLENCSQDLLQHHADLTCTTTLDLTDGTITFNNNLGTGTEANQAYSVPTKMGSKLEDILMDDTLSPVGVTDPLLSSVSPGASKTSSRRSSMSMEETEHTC
GPR151 ag: activators of human GPR151 | PathHunter beta-arrestin GPR151 cells, luminescence | activation, % at 11.2 µM | 650,000 tested, 1% active | AID 1508602; in the data active means activation above about 4.9%
FBW7 activator: human FBW7 E3 ligase activation, primary screen; Q969H0; AlphaScreen FBW7–phospho-cyclin E peptide binding, activator screen; normalized activity (activation), % at 26.1 µM; 650,000 tested, 0.13% active; AID 1259310; in the data active means normalized activity above about 1.9%;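 further: purified mutant Fbw7 with reduced substrate affinity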
Of the large screens only hits and unclear results are named; the others gave an inactive call.

COc1ccc(OC)c(C2CC(=O)c3c([nH]c(C(=O)OCC4CCCO4)c3C)C2)c1 (stereo not drawn)	none
COc1ccc(C)cc1NS(=O)(=O)c1cccc(C(=O)O)c1	FBW7 activator 1.9
CCN1/C(=C/c2cccc[n+]2C)Sc2ccc(OC)cc21	TEAD-YAP inh 84.3
COc1ccc(N(/C=C2\Sc3ccccc3C2=O)C(=O)c2ccccc2)cc1	TEAD-YAP inh 54
O=C(Nc1ccc(Oc2ccc(NC(=O)C34CC5CC(CC(C5)C3)C4)cc2)cc1)C12CC3CC(CC(C3)C1)C2	none
COc1ccc(-c2nccc(Nc3cc(OC)c(OC)c(OC)c3)n2)cn1	TEAD-YAP inh 60
Cc1cc(=O)[nH]c(NC2CCN(C(=O)N3c4ccccc4Sc4ccccc43)CC2)n1	TEAD-YAP inh 56
CC(=O)N(C1=C(N(C)C)C(=O)c2ccccc2C1=O)c1cccc(Cl)c1	TEAD-YAP inh 92.9
COC(=O)c1cnn2c(C)c(Cc3ccc(F)cc3)c(C)nc12	TEAD-YAP inh 36.3
COCCN1C(=O)CC(NNC(=O)COc2ccc(OCc3ccccc3)cc2)C1=O (stereo not drawn)	none
Cc1[nH]c2c(C(=O)NCC3Cc4c(F)ccc(-c5ncccn5)c4O3)cccc2c1C (stereo not drawn)	TEAD-YAP inh 32
Cc1cccc(NC(c2ccncc2)c2ccc3cccnc3c2O)n1 (stereo not drawn)	TEAD-YAP inh 68, MITF primary 113
COc1ccc(C2NC(=O)NC(C)=C2C(=O)Nc2ccc(Br)cc2)cc1 (stereo not drawn)	TEAD-YAP inh 46.8
COc1cc(Nc2nc(Nc3cnccn3)nc3nc[nH]c23)cc(OC)c1OC	TEAD-YAP inh 34, FBW7 activator 4.5
Cc1ccc(CC(=O)NCc2ccc(F)cc2)cc1	TEAD-YAP inh 39
COC(=O)Cn1c(=NC(=O)/C=C/c2cccs2)sc2cc(OC)ccc21	none
CCCCSc1nc2sc(C)c(C)c2c(=O)n1-c1ccccc1	none
CCCCc1nc2cc(NC(=O)NCC)c(C)nc2n1Cc1ccccc1OC	none
COc1ccc(NC(=O)CSc2nc3ccccc3nc2Cc2ccc(F)cc2)cc1Cl	none
CN(C)c1cccc(Nc2ccnc3c(-c4ccsc4)cnn23)c1	none
CCc1c(C(=O)N/N=C/c2ccc(O)cc2O)nnn1-c1nonc1N	TEAD-YAP inh 76.3
C=CCOc1ccc(/C=C2\SC(=S)N(CCCC(=O)O)C2=O)cc1	TEAD-YAP inh 80
O=C1CC(c2ccccc2)CC(O)=C1C=NCc1ccc2c(c1)OCO2 (stereo not drawn)	TEAD-YAP inh 38
COc1ccc(N/C=C(\C#N)C(N)=S)cc1OC	TEAD-YAP inh 38
COc1ccc(C2CC(=O)C3=C(C2)NC(C)=C(C(=O)OC(C)C)C3c2ccccc2OC)cc1OC (stereo not drawn)	none
COc1ccc(C(=O)CC(=O)Nc2ccc(NC(=O)COc3ccc(C(C)(C)C)cc3)cc2)cc1	none
Cc1ccc2nc(/C(C#N)=C/c3ccccc3OC(=O)c3ccccc3)[nH]c2c1	TEAD-YAP inh 52
Cc1ccc(CC(=O)Nc2nc3cc4c(cc3s2)OCCO4)c(C)c1	none
Cc1sc2nc(-c3cccnc3)nc(NCCSCc3ccco3)c2c1C	TEAD-YAP inh 68
CCOCCOC(=O)c1[nH]c2c(c1C)C(=O)CC(c1cccs1)C2 (stereo not drawn)	TEAD-YAP inh 54
O=C(Nc1ccc2c(c1)OCO2)N1CCC(Cn2cnc3ccccc32)CC1	none
COc1cc(Nc2nc(N3CCN(c4ccccn4)CC3)nc3c2ncn3CCN2CCCC2=O)cc(OC)c1OC	TEAD-YAP inh 33
CC1(c2ccccc2Cl)NC(=O)N(Cc2ccccc2C#N)C1=O (stereo not drawn)	none
COC1CCCC(C(=O)N2CCC[C@@H]2Cn2nc(-c3cccs3)ccc2=O)C1 (stereo partly drawn)	none
Cc1cc(=O)[nH]c(NC2CCN(C(=O)C(C)(C)c3ccc(Cl)cc3)CC2)n1	none
COc1ccc(-n2nc(C(=O)NCc3ccc(F)cc3)c3ccccc3c2=O)cc1	none
COc1ccc(CC2(C)OC(c3ccncc3)=NN2C(C)=O)cc1 (stereo not drawn)	none
NCC(=O)N1CC(C(=O)Nc2nc3ccc(-c4cn[nH]c4)cc3s2)C(c2ccccc2)C1 (stereo not drawn)	none
Cc1ccc(S(=O)(=O)N2CCN(Cc3cccc(C)c3)CC2)cc1	none
CC(C)c1ccc(N(C)C(=O)c2cc3c(=O)oc4ccccc4c3s2)cc1	none
c1cc(-n2cnc3c(Nc4ccc5c(c4)OCO5)nc(NCc4ccc5c(c4)OCO5)nc32)cs1	none
Cc1ccc(NS(=O)(=O)c2cc(Br)cc3c2N(C(=O)C2CC2)CC3)cc1	TEAD-YAP inh 40
CC(C)Oc1ccc(C(=O)NCc2ccccc2)cc1	FBW7 activator 2.5
COCCNC(=O)c1cn(C[C@H]2CCCN(C(=O)c3cccnc3)C2)nn1	none
COc1ccccc1C(=O)Nc1ccc2nc(SCC(=O)NCc3ccccc3)sc2c1	TEAD-YAP inh 52.4
Nc1ccc2oc(-c3cc(Br)ccc3Cl)nc2c1	TEAD-YAP inh 41
COc1ccccc1CNc1ncnc2sc(C)cc12	TEAD-YAP inh 32.4
NC(=O)c1c(NC(=O)c2ccc(N3CCCC3=O)cc2)sc2c1CCCC2	none
O=C(Nc1ccc2c(c1)Cc1ccccc1-2)c1cc(Br)ccc1Cl	TEAD-YAP inh 50
CCCN1C(=O)/C(=C/c2ccc(OC)cc2)SC1=S	none
Fc1ccc2c(c1)nc(NCc1ccncc1)c1nccn12	TEAD-YAP inh 48.6
CC(=O)Nc1ccc(-n2c(C)cc(C=C3C(=O)N(C)C(=O)N(C)C3=O)c2C)cc1	none
COc1ccccc1C(=O)N/N=C/c1ccc([N+](=O)[O-])s1	TEAD-YAP inh 49
CCOC(=O)c1sc(NC(=O)CSc2nnc(CNC(=O)Cc3ccccc3)n2C)c(C(=O)OCC)c1C	none
Cc1ccc(S(=O)(=O)Nc2ccc(CN3CCN(C(=O)c4cccc(C#N)c4)CC3)cc2)cc1	none (no result: TEAD-YAP inh, MITF primary, FBW7 activator)
CSc1ccc(NC(=O)NCCN2CCN(c3cccc(Cl)c3)CC2)cc1	FBW7 activator 4.4
Cc1c(Cl)cccc1NC(=O)CCN1C(=O)C2C3C=CC(CC3)C2C1=O (stereo not drawn)	none
Cc1cc(C)c(S(=O)(=O)NCC23C=CC(O2)C2C(=O)N(c4ccc(Cl)cc4)C(=O)C23)c(C)c1 (stereo not drawn)	none
c1ccc(CCNc2ccc3ncc(-c4ccc(N5CCOCC5)cc4)n3n2)nc1	TEAD-YAP inh 47
CCc1c(C)sc(NC(=O)C2CC2c2ccccc2)c1C(N)=O (stereo not drawn)	TEAD-YAP inh 33
CN(C)c1ccc(Nc2nc(N3CCOCC3)c3ccccc3n2)cc1	TEAD-YAP inh 41.6
CC(C)(C)c1ccc(OCC(=O)c2ccc(O)cc2O)cc1	TEAD-YAP inh 96
Cc1ccc(NC(=O)/C(C#N)=C/c2cn(CC(=O)NCc3ccco3)c3ccccc23)cc1	none
c1ccc(CSc2nc3ccncc3[nH]2)cc1	TEAD-YAP inh 57
COCCOC(=O)c1[nH]c2c(c1C)C(=O)CC(c1ccco1)C2 (stereo not drawn)	TEAD-YAP inh 49.3
Cc1cc2c(cc(C(=O)NCCc3ccccc3)n2C)s1	TEAD-YAP inh 57.6
COc1ccc(N=c2oc3ccccc3cc2-c2nc3ccccc3[nH]2)cc1	TEAD-YAP inh 38
CCOc1cccc2oc(=O)c(C(=O)Nc3cc(C(C)(C)C)on3)cc12	none
COc1ccc(CC(=O)NC23CC4CC(CC(C4)C2)C3)cc1	none
N/C(=N\OC(=O)/C=C/c1ccc(Br)cc1)c1ccccn1	TEAD-YAP inh 39
COc1cccc(/C(O)=C2\C(=O)C(=O)NC2c2ccc(OC)c(OC)c2)c1 (stereo not drawn)	none
